# TGFb inhibitor: qHTS for Inhibitors of TGF-b; Potency, µM (top dose mostly 46.1 µM), without a hit: top-dose activity, negative = inhibition, most hits filed as inhibitors; HepG2 CAGA-GFP TGF-b/SMAD3 reporter, GFP fluorescence, 18 h; TGF-beta stimulated, 500 pg/mL final; actives 1.2% (n = 410,000); note: % is set by controls: 0 for no effect and ±100 for the full control effect; nearly all actives have a fitted effect of over 65% in size
#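 First, reporter cells (HEPG2 CAGA-GFP) rested 2 h at 37 degrees C. Next, compounds were pinned in and TGF-beta added to 500 pg/mL final. After 18 h, GFP was imaged per cell and summed per well.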
# HTT cytoprotect: qHTS Multiplex Assay to Identify Dual Action Probes in a Cell Model of Huntington: Cytoprotection (ATP) | AID 1471, 2008 | Potency, µM (top dose mostly 56.4 µM), without a hit: cytoprotection (ATP increase), actives largely listed as activators | actives 0.14% (n = 230,000) | PC12 HTT-Q103 induced, cytoprotection, ATP luminescence, 40 h; note: % of control where 0% means no effect; nearly all actives have a fitted effect of over 45% in size
#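 Quantitative HTS on tebufenozide-induced (100 nM) PC12 cells expressing HTTQ103 exon 1–GFP; compounds tested as a concentration series; survival measured via cellular ATP.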
# ATXN2 expr inh: Primary qHTS for Inhibitors of ATXN expression; AID 1745845, 2022; HEK-293 ATXN2-luciferase reporter, luminescence, 24 h; Potency, µM (top dose mostly 57 µM), for the others: at the top dose activity change, negative = inhibition, most hits filed as inhibitors; actives 0.72% (n = 360,000); note: % is set by controls: 0 for no effect and ±100 for the full control effect; nearly all actives have a fitted effect of over 55% in size
#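 ATXN2-luciferase reporter cells (luciferase flanked by upstream and downstream ATXN2 gene portions) were treated 24 h at 37 °C with compounds at up to 57 uM. SteadyGlo luminescence gave expression; GF-AFC fluorescence gave viability.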
# ATXN viability: Viability Counterscreen for Primary qHTS for Inhibitors of ATXN expression; S2 cells (HEK-293 line with an ATXN2-luciferase reporter) viability, CellTiter-Fluor protease fluorescence, 24 h; Potency, µM (titrated, usually from 56.7 µM), usual class: cytotoxic; actives 0.49% (n = 400,000); AID 651635, 2014; note: nearly all actives have a fitted effect of over 40% in size
# HepG2 viability: qHTS for Inhibitors of TGF-b: Cytotox Counterscreen; Potency, µM (series often up to 46.1 µM), inactives show at the highest dose activity change, negative = cytotoxicity, usual class: cytotoxic; actives 0.76% (n = 410,000); AID 588856, 2011; HepG2 CAGA-GFP viability, ATP luminescence, 18 h
#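 CellTiter-Glo luminescence gave cytotoxicity after 18 hours at 37 degrees C. The cells were HepG2 CAGA-GFP in 1% FBS DMEM, stimulated with 500 pg/mL TGF-beta after compound addition. %Activity was normalised to no-cell wells (complete cell-killing) and DMSO (no toxicity), and curves were fitted and classified.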
# HTT aggregate: qHTS Multiplex Assay to Identify Dual Action Probes in a Cell Model of Huntington: Aggregate Formation (GFP) | PC12 HttQ103-GFP aggregates, Acumen cytometry, 40 h | Potency, µM (top dose mostly 46.1 µM), without a hit: at the highest dose activity change, negative = inhibition, actives largely listed as inhibitors | actives 1.1% (n = 220,000) | AID 1688, 2009; note: % is set by controls: 0 for no effect and ±100 for the full control effect; nearly all actives have a fitted effect of over 60% in size
#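 Using laser scanning cytometry, GFP-positive aggregates were counted after lysis of PC12 cells induced with 100 nM tebufenozide to express HTT exon 1 Q103–GFP. Compounds were tested in titration.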
# An asterisk follows results filed as active; i = inactive; ? = inconclusive; . = not tested or not shown; ! = repeats disagree; [ ] = dose if it differs, or a comment. Sampled rows, rich in hits. Any-hit rate of the full collection: about 2.8%. Calls come from the whole dose curve; as a rule, active = well fitted curve in the direction sought with a large enough effect; inconclusive = small, poorly fitted or top-dose-only effect, or another doubt; inactive = no such curve, though single readings can be large; an effect the other way counts as inactive or inconclusive. Potency is the fitted concentration of half-maximal effect.
SMILES,TGFb inhibitor,HTT cytoprotect,ATXN2 expr inh,ATXN viability,HepG2 viability,HTT aggregate
CCC1(C2CCN(C(=O)c3ccc(C)c(C)c3)CC2)NC(=O)N(CCc2scnc2C)C1=O (stereo unspecified),.,.,.,i,.,.
O=C(/C=C/c1ccccc1)CCN1CCCCC1,11µM*,.,?,?,20µM*,.
Cc1ccc(S(=O)(=O)N2CCCN(c3nc(-c4cccs4)nc4ccccc34)CC2)cc1,?,.,.,.,-36%,.
COc1cc(NC(=O)Nc2nc(C(N)Cc3ccc(C(F)(F)F)cc3)cs2)cc(OC)c1OC (stereo unspecified),11µM*,.,?,?,-106%,.
Cc1c(CNC2CCCCC2)c(C(=O)O)c(C)n1Cc1c(F)cccc1Cl,8%,.,1%,i,-3%,.
Cc1ccc(SCC(=O)OCC(=O)N(CC(C)C)c2c(N)n(Cc3ccccc3)c(=O)[nH]c2=O)cc1C,18µM*,.,-19%,i,-156%,.
Cc1nc(Nc2ccccc2)[nH]c(=O)c1CCC(C)C,1%,4%,.,.,-7%,?
CCOC(=O)Cc1ccc(NC(=O)Nc2nnc(N3CCCCC3C)s2)cc1 (stereo unspecified),11µM*,.,.,.,-39%,.
COc1ccccc1OCCN1CSC(=S)N(C)C1,?,.,28µM*,?,-21%,-4%
CCCC[S@@](=N)(=O)CC[C@@H](N)C(=O)O,.,4%[1.9 µM],.,.,.,.
O=C(CNC(=O)C1COc2ccccc2O1)N/N=C/c1ccc(O)cc1O (stereo unspecified),?,.,13µM*,i,-23%,?
CCSc1nnc(NC(=O)c2nc(S(=O)(=O)Cc3ccc(F)cc3)ncc2Cl)s1,?,.,?,?,-46%,.
O=C1NC[C@H](c2ccccc2)OC(=O)[C@H](Cc2ccc(F)cc2)CC/C=C/C[C@H]1CC(=O)N(CCO)Cc1ccccc1,?,.,0%,?,.,.
COc1ccc(C2C(O)C(c3c[nH]c4ccccc34)=NN2C(=O)CCl)cc1 (stereo unspecified),2.2µM*,.,6.3µM*,7.9µM*,4µM*,.
O=C(NCCc1ccccc1)c1cccc(Br)n1,.,-19%,.,.,.,.
COc1cc(S(=O)(=O)n2ccc(C)n2)c(C)cc1C,-6%,.,.,i,2%,.
CN(C)/[N+]([O-])=N/Oc1cc(F)c([N+](=O)[O-])cc1[N+](=O)[O-],-10%,.,.,.,-11%,.
CCN1CCN(C(=O)c2ccc(CSc3ccc(C)cc3)cc2)CC1,-21%,15%,-20%,i,-20%,-26%
COc1ccc(CCNC(=O)c2coc(=O)c(Br)c2)cc1,18µM*,.,?,.,13µM*,.
COc1cccc(/C=C2/Sc3ccc(C(=O)NCCN4CCCCCC4)cc3NC2=O)c1,10µM*,.,.,?,16µM*,.
O=C(NCCc1ccc(F)cc1)Nc1ccc([N+](=O)[O-])cc1,?,.,-6%,i,-49%,.
Clc1nssc1=Nc1ccc(Br)cc1,?,-101%,-30%,?,-31%,?
COc1ccc(C=Cc2cc(OC)c(OC)c(OC)c2)cc1O,.,.,0%,.,.,.
COc1ccc(-c2nc(CSCC(=O)N3CCN(c4ccccc4)CC3)c(C)o2)cc1,?,.,?,?,-28%,.
O=C(NC1CC1)[C@@H]1C[C@@H](Sc2nc3ccccc3[nH]2)CN1CC1CCCCC1,.,.,.,i,.,.
SMILES,TGFb inhibitor,HTT cytoprotect,ATXN2 expr inh,ATXN viability,HepG2 viability,HTT aggregate
CC(C)c1ccc(OCC(=O)NC2CC(C)(C)NC(C)(C)C2)c(Br)c1,?,.,-17%,i,11µM*,.
CC(=O)O[C@H]1C[C@@H]2CC[C@H]3[C@H]4C[C@H]([N+]5(C)CCCCC5)[C@@H](OC(C)=O)[C@@]4(C)CC[C@@H]3[C@@]2(C)C[C@H]1N1CCCCC1,.,.,0%,.,.,.
Cc1cccc(C(=O)NCC(=O)OCC(=O)c2ccc3ccccc3c2)c1,-10%,.,.,.,-3%,.
NC[C@@H]1O[C@@H](O[C@H]2[C@@H](O)[C@H](O[C@@H]3[C@H](O)[C@H](N)C[C@H](N)[C@H]3O[C@@H]3O[C@@H](CO)[C@H](O)[C@H](O)[C@@H]3N)O[C@H]2CO)[C@H](N)[C@H](O)[C@@H]1O,.,9%[1.9 µM],.,.,.,.
CCN(CC)C(=O)c1oc2ccc(S(=O)(=O)N3CC(C)CC(C)C3)cc2c1C (stereo unspecified),?,.,?,i,-20%,.
Cc1ccc(C(=O)Nc2nc(C(N)Cc3ccc(C(F)(F)F)cc3)cs2)cc1 (stereo unspecified),?,.,?,.,18µM*,.
COc1ccc(CN2CCCC(n3cc(C(=O)NC4CCCC4)nn3)C2)c(O)c1 (stereo unspecified),.,.,.,i,.,.
COc1cccc(C(=O)Nc2cccc(C(=O)NCC(C)C)c2)c1,-1%,-5%[10 µM],-9%,i,-16%,3.2µM*
CCC(=O)OCCNc1cc(SCCC(=O)OC)c2nonc2c1[N+](=O)[O-],?,2%[10 µM],8%,i,-75%,?
O=c1cc(-c2ccc(O)c(O)c2)oc2ccccc12,.,-176%,.,.,.,.
CCCCC(=O)N(C)C,.,25%,.,.,.,.
Cc1ccc(F)c(C2C3C=CCC(c4ccccc4)C3C(=O)N2Cc2ccccc2)c1 (stereo unspecified),13µM*,.,.,.,-60%,.
COc1ccc(CCC(=O)NCCc2csc(-c3ccc(F)cc3)n2)cc1,8.9µM*,.,.,.,-38%,.
O=C(Nc1ccc(C(F)(F)F)cc1)C1CCCN(S(=O)(=O)c2cccc3cccnc23)C1 (stereo unspecified),11µM*,.,6%,i,-34%,.
ON=C1c2ccccc2-c2ccc(Br)cc21,-20%,.,2%,i,-11%,.
CC1(C)C2CC[C@]1(C)[C@@H](O)C2,.,-2%,.,.,.,-11%
CN(C)c1ccc(C(=C2c3ccccc3-c3ccccc32)c2ccc(N(C)C)cc2)cc1,6%,.,.,.,0%,.
Cc1ccc(Nc2nc(N)nc(CSc3nc4ccccc4s3)n2)cc1,13µM*,-41%,?,.,-63%,?
COc1cc(CN2CCCC(n3cc(C(=O)N4CCCC4)nn3)C2)cc(OC)c1 (stereo unspecified),.,.,.,i,.,.
c1ccc(-c2nc(-c3ccccn3)no2)cc1,3%,-72%[10 µM],4.5µM*,i,10µM*,-6%
Oc1ccc(C[C@H]2CN([C@@H](Cc3cccc(O)c3)CN3CCC[C@@H]3CN3C(=S)NC[C@@H]3Cc3ccccc3)C(=S)N2CC2CCCCC2)cc1,5µM*,.,16µM*,13µM*,-46%,.

# Bioassay records (PubChem BioAssay)
